From PubChem BioAssay AID1159580 (chemical genetic matrix, 2015)
Where “and” joins values, the source holds several entries; their conditions need not be identical. Identical values can stand only once. Among all 5,500 compounds or so, about 2,000 (36%) were called active. Another 18% or so got no clear call; they are omitted. Rule as the data show it: active = normalized growth mostly below about 0.91 (no sharp cut-off); inconclusive = no clear call, values can overlap the other calls; inactive = mostly above about 0.92. The list shows a part of the results.

Assay: chemical genetic growth profiling, strain panel (AID 1159580);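 also: tested at 20 µM; growth read once vehicle control cultures reached saturation at 30 °C; 1 = growth at the plate median or of vehicle wells; lower values mean less growth of the strain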
Settings: S. cerevisiae deletion strains, growth OD

Measured: normalized growth

CCCCCCOc1ccccc1C(N)=O
inactive: locus YAL021C, strain ccr4, active compounds read low 1.04 | locus YAL030W, strain snc1, active compounds read low 0.939 | locus YBR231C, strain swc5, active compounds read low 0.922 | locus YBR279W, strain paf1, active compounds read low 0.934 | locus YCR088W, strain abp1, active compounds read low 0.94 | locus YDL005C, strain med2, active compounds read low 0.964 | locus YDL040C, strain nat1, active compounds read low 0.948 | locus YDR001C, strain nth1, active compounds read low 0.949 | locus YDR069C, strain doa4, active compounds read low 0.989 | locus YDR195W, strain ref2 1.05 | locus YDR334W, strain swr1, active compounds read low 0.959 | locus YDR335W, strain msn5, active compounds read low 0.956 | locus YEL037C, strain rad23, active compounds read low 0.943 | locus YEL061C, strain CIN8 (second series), active compounds read low 0.935 | locus YER016W, strain bim1, active compounds read low 0.928 | locus YER111C, strain swi4, active compounds read low 0.941 | locus YFR010W, strain ubp6, active compounds read low 0.985 | locus YGL167C, strain pmr1, active compounds read low 0.92 | locus YGL173C, strain kem1, active compounds read low 0.939 | locus YGL227W, strain vid30, active compounds read low 0.947 | locus YHR013C, strain ard1, active compounds read low 0.916 | locus YHR027C, strain rpn1, active compounds read low 0.945 | locus YHR079C, strain IRE1, active compounds read low 0.924 | locus YJL092W, strain hpr5, active compounds read low 0.919 | locus YJL115W, strain asf1, active compounds read low 0.96 | locus YJL154C, strain vps35, active compounds read low 0.959
active: locus YAL013W, strain DEP1, active compounds read low 0.662 | locus YAL026C, strain drs2, active compounds read low 0.75 | locus YBL061C, strain skt5, active compounds read low 0.893 | locus YBR009C, strain hhf1, active compounds read low 0.862 | locus YBR021W, strain FUR4, active compounds read low 0.84 | locus YBR023C, strain chs3, active compounds read low 0.81 | locus YBR171W, strain sec66, active compounds read low 0.857 | locus YBR229C, strain ROT2, active compounds read low 0.86 | locus YCL011C, strain gbp2, active compounds read low 0.897 | locus YCL016C, strain dcc1, active compounds read low 0.874 | locus YCL029C, strain bik1, active compounds read low 0.38 | locus YCL069W, strain vba3, active compounds read low 0.849 | locus YDL035C, strain GPR1, active compounds read low 0.553 | locus YDL074C, strain BRE1, active compounds read low 0.443 | locus YDL101C, strain DUN1, active compounds read low 0.505 | locus YDL134C, strain PPH21, active compounds read low 0.513 | locus YDL185W, strain tfp1, active compounds read low 0.636 | locus YDL192W, strain arf1, active compounds read low 0.654 | locus YDR101C, strain arx1, active compounds read low 0.655 | locus YDR137W, strain rgp1, active compounds read low 1.39 [resistant] | locus YDR150W, strain NUM1, active compounds read low 0.744 | locus YDR159W, strain sac3, active compounds read low 0.784 | locus YDR162C, strain NBP2, active compounds read low 0.338 | locus YDR297W, strain sur2, active compounds read low 0.914 | locus YDR318W, strain mcm21, active compounds read low 0.41 | locus YDR388W, active compounds read low 0.71 | locus YDR392W, strain spt3, active compounds read low 0.335 | locus YDR502C, strain sam2, active compounds read low 0.546 | locus YEL003W, strain gim4, active compounds read low 0.867 | locus YEL061C, strain CIN8, active compounds read low 0.449 | locus YER015W, strain faa2, active compounds read low 0.892 | locus YER110C, active compounds read low 0.544 | locus YER155C, strain BEM2 (second series), active compounds read low 0.249 | locus YER155C, strain BEM2, active compounds read low 0.304 | locus YER167W, strain BCK2, active compounds read low 0.367 | locus YGL078C, strain dbp3, active compounds read low 0.864 | locus YGL086W, strain mad1, active compounds read low 0.439 | locus YGL240W, strain doc1, active compounds read low 0.789 | locus YGL248W, strain PDE1, active compounds read low 0.612 | locus YGL253W, strain hxk2, active compounds read low 0.824 | locus YGR135W, strain pre9, active compounds read low 0.533 | locus YGR229C, strain SMI1, active compounds read low 0.144 | locus YGR252W, strain gcn5, active compounds read low 0.446 | locus YHR030C, strain SLT2, active compounds read low 0.0615 and 0.831 | locus YHR079C, strain IRE1 (second series), active compounds read low 0.646 | locus YHR094C, strain hxt1, active compounds read low 0.765 | locus YHR129C, strain ARP1, active compounds read low 0.474 | locus YHR142W, strain chs7, active compounds read low 0.692 | locus YHR200W, strain rpn10, active compounds read low 0.804 | locus YIL066C, strain RNR3, active compounds read low 0.188 | locus YIL073C, strain SPO22, active compounds read low 0.535 | locus YIL125W, strain kgd1, active compounds read low 0.796 | locus YIR030C, strain dcg1, active compounds read low 0.615 | locus YJL095W, strain BCK1 (second series), active compounds read low 0.704 | locus YJL095W, strain BCK1, active compounds read low 0.0726 and 0.863 | locus YJL129C, strain trk1, active compounds read low 0.755 | locus YJL134W, strain LCB3, active compounds read low 0.868 | locus YJL164C, strain tpk1, active compounds read low 0.863 | locus YJL166W, strain qcr8, active compounds read low 0.822 | locus YJL168C, strain set2, active compounds read low 0.826 | locus YJL187C, strain SWE1 (second series), active compounds read low 0.612 | locus YJL187C, strain SWE1, active compounds read low 0.917
